Compound activity (PubChem)
NALP3 yeast inh = NALP3 inhibition in yeast; Yeast reconstituted NLRP3/ASC/caspase-1, beta-gal luminescence, 24 h; inhibition, % at 10 µM; 0.39% of 330,000 active;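 active = inhibition of 50% or more; inactive = inhibition below 50%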
PfHsp90 yeast 2 = inhibits growth of yeast expressing Plasmodium falciparum Hsp90; 0.32% of 310,000 active; AID 504621; inhibition, % at 9.4 µM; S. cerevisiae expressing PfHsp90, BacTiter-Glo ATP, 48 h; yeast lacking PDR1 and PDR3 efflux regulators;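 active = every replicate shows inhibition above about 80%, whatever the replicate mean, limit read from the data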
SKKanGAS inh = blocks kanamycin growth of S. pyogenes SKKanGAS strain. BacTiter-Glo, 6 h. inhibition, % at 7.5 µM. 1.3% of 300,000 active;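 active = mean replicate score, as percent of positive control median, at least 50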;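 also: strain carries kanamycin resistance gene driven by streptokinase promoter and grows in 40 µg/ml kanamycin; loss of luminescence reflects streptokinase promoter inhibition or plain growth inhibition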
tim23-1 inh = tim23-1 yeast growth inhibition | S. cerevisiae tim23-1 growth, BacTiter-Glo luminescence, 24 h | inhibition, % at 20 µM | 1.3% of 330,000 active;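 active = growth inhibition of the mutant yeast at or above 50%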;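 also: temperature-sensitive mutant grown at 25 °C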
tim10-1 inh = growth inhibitors of tim10-1 mutant yeast | inhibition, % at 20 µM | AID 463190 | S. cerevisiae tim10-1 ts strain growth, BacTiter-Glo, 24 h | 2.2% of 330,000 active;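 active = inhibition of at least 40%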;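 also: mutant grown at 25 °C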
TIM10 inh = growth inhibitors of TIM10 yeast strain. S. cerevisiae TIM10 strain growth, BacTiter-Glo luminescence, 24 h. inhibition, % at 10 µM. AID 463195. 1.4% of 330,000 active;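 active = inhibition of 40% or more at the single tested concentration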;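 also: wild-type TIM10 isogenic control strain grown at permissive 25 °C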
tim23-1 conf = confirmation of tim23-1 mutant yeast growth inhibitors | shares compounds with tim23-1 inh | S. cerevisiae tim23-1 growth, BacTiter-Glo luminescence, 24 h | inhibition, % at 20 µM | 83% of 4,400 active | AID 463218;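 active = inhibition above about 39% in either of two replicate wells at 20 µM, limit read from the data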;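 also: temperature-sensitive tim23-1 mutant grown at 25 °C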
Of the large screens only hits and unclear results are named; the others gave an inactive call (follow-up assays come after a bar, where shown). This is a sample that favours compounds with a hit; in the whole collection about 4.6% have one here.

Cc1ccc(C(=O)O/N=C(\N)c2ccccn2)c(Cl)c1	tim23-1 inh 51 | tim23-1 conf 54
CC(=O)Nc1ccc(S(C)(=O)=O)c(C)c1	none
COc1ccc(CNC(=S)N/N=C/c2ccc(O)c(OC)c2)cc1	none
CCOC(=O)C(=CNNc1ccccc1)C(=O)OCC	tim23-1 inh 52 | tim23-1 conf 79
CC(C)(C)SCCNC(=O)c1ccc(Cl)c([N+](=O)[O-])c1	PfHsp90 yeast 2 102, tim23-1 inh 53 | tim23-1 conf inactive
COc1cc2c(cc1NC(=S)Nc1cccc3ccccc13)oc1ccccc12	none
COc1cc(NC(=O)CCc2nnc3ccc(N4CCN(C)CC4)nn23)cc(OC)c1	none
CC(C)CC(=O)Nc1cccc(C(C)O)c1 (stereo unspecified)	none (no result: PfHsp90 yeast 2)
CCOC(=O)CSc1nnc2c(n1)C1(C)CCC2C1(C)C (stereo unspecified)	none (no result: PfHsp90 yeast 2)
C[C@@H]1C=CC(=O)O[C@@H]1c1ccc(C(F)(F)F)cc1	tim23-1 inh 57 (no result: PfHsp90 yeast 2) | tim23-1 conf inactive
CC(NC(=O)CCNC(=O)c1ccc(C(C)(C)C)cc1)c1ccccc1 (stereo unspecified)	none (no result: SKKanGAS inh)
C[C@@H]1C(c2ccc(F)cc2)=NN(c2ccccc2)[C@H]1C(=O)N1CCOC1=O	tim23-1 inh 53 (no result: NALP3 yeast inh, SKKanGAS inh) | tim23-1 conf inactive
Cc1nn(-c2ccc(Cl)cc2)c(=O)c2ccccc12	none
COc1ccccc1[C@@H]1C(c2ccccc2)=NN(c2ccc(Br)cc2)[C@H]1C(=O)N1CCOC1=O	tim23-1 inh 53 (no result: NALP3 yeast inh, SKKanGAS inh) | tim23-1 conf inactive
CCCCC(=O)N/N=C/c1ccc(-c2ccc([N+](=O)[O-])cc2)o1	none
C=CCN1C(=O)c2ccc(C(=O)N(CC)CC(=O)Nc3ccc(OC)cc3)cc2C1=O	none
COc1cc(C(=O)Nc2ccccc2N2CCCCC2)cc(OC)c1OC	none
O=C1C(=O)N(C/C=C/c2ccccc2)c2ccccc21	tim23-1 inh 76 | tim23-1 conf inactive
CN(c1ccccc1)S(=O)(=O)c1ccc(C(=O)Nc2nnc(-c3ccco3)o2)cc1	none
CN(c1ccccc1)S(=O)(=O)c1ccc(C(=O)Nc2nnc(C3CC3)o2)cc1	none
Cc1ccc(S(=O)(=O)N2CCC(C(=O)OC(C)C(=O)N(C)c3ccccc3)CC2)cc1C (stereo unspecified)	none (no result: SKKanGAS inh)
Oc1ccc2ccccc2c1/C=N/c1nccs1	tim23-1 inh 57 (no result: PfHsp90 yeast 2) | tim23-1 conf 60
CCCc1cc(=O)oc2cc(C)c(CN3CCCC3)c(O)c12	tim23-1 inh 59 (no result: PfHsp90 yeast 2) | tim23-1 conf 58
CN(C(=S)NC(=O)c1ccccc1Br)C1CCCCC1	tim23-1 inh 50 (no result: PfHsp90 yeast 2) | tim23-1 conf inactive
CCN=c1scc(-c2ccc(F)cc2)n1/N=C/c1ccccn1	tim23-1 inh 58 | tim23-1 conf 70
S=c1[nH]nc(COc2ccccc2)n1/N=C/c1cccc(Cl)c1Cl	tim23-1 inh 61 | tim23-1 conf 44
O=C(Nc1ccc(Cl)c(Cl)c1)Nc1ccon1	SKKanGAS inh 67, tim23-1 inh 53 | tim23-1 conf 48
Clc1ccc(-c2[nH]ncc2N=Nc2ccccc2)cc1	tim23-1 inh 68 | tim23-1 conf inactive
COc1ccc(C(=O)NC(=S)N2CCC(C)CC2)cc1Br	tim23-1 inh 57 | tim23-1 conf inactive
CCn1c(O)c(C=NC2CCCC(C)C2C)sc1=S (stereo unspecified)	tim23-1 inh 51 | tim23-1 conf 53
Cc1ccc(S(=O)(=O)N(C)CC(=O)O/N=C(\N)c2ccccn2)cc1	none
NC(=S)NNc1cccc(Cl)c1	tim23-1 inh 60 | tim23-1 conf 61
Cc1ccccc1-n1nc2c(c1NC(=O)c1ccc3c(c1)OCO3)CS(=O)(=O)C2	none
Cc1c(O)cc2c(c1O)C(=O)CC(c1ccccc1)O2 (stereo unspecified)	tim23-1 inh 51 | tim23-1 conf 48
O=C(C1=C(O)C(=O)N(c2ncccn2)C1c1ccc(Cl)c(Cl)c1)c1ccco1 (stereo unspecified)	tim23-1 inh 58 | tim23-1 conf 41
Cc1ccc(/C=N/NC(=O)c2ccc(OC3CCCC3)cc2)o1	tim23-1 inh 58 | tim23-1 conf 55
COc1cc(NC(=O)c2cccs2)ccc1NC(=O)Cc1ccccc1	none
COc1cccc(/C=N\NC(=O)c2ccc(Cn3cc(Br)c([N+](=O)[O-])n3)o2)c1O	none
CN(Cc1cccc(Cl)c1Cl)C(=O)c1ccccc1SCC(=O)N1CCCC1	none (no result: NALP3 yeast inh, SKKanGAS inh, tim23-1 inh, tim10-1 inh, TIM10 inh)
CCN(C(=O)CSc1nnnn1C)C1CCS(=O)(=O)C1 (stereo unspecified)	none (no result: SKKanGAS inh)
CCc1ccc(C(=O)CN2C(=O)NC3(CCCCCC3)C2=O)cc1	tim23-1 inh 51 (no result: SKKanGAS inh) | tim23-1 conf inactive
CN(Cc1ccc(C(C)(C)C)cc1)C(=O)c1ccc2c(=O)n3c(nc2c1)CCC3	none
C/C(=N\Nc1nc(C)cc(-c2ccccc2)n1)c1ccccc1	none
CC(=O)c1cccc(OC(=O)Oc2cccc(C(C)=O)c2)c1	none (no result: NALP3 yeast inh, SKKanGAS inh, tim23-1 inh, tim10-1 inh, TIM10 inh)
CC(C)(C)OC(=O)NCCCCCNC(=O)c1[nH]cnc1C(=O)Nc1ccon1	none (no result: SKKanGAS inh)
COc1ccc2nc(C)cc(N3CCC(C(N)=O)CC3)c2c1	none
CCN(CC)CCNC(=O)c1cc2cc3ccc(OC)cc3nc2o1	none
CCOC(=O)C1CCN(C(=O)Cc2c(C(=O)O)n(C)c3ccccc23)CC1	tim23-1 inh 77 | tim23-1 conf inactive
O=C1NN=C(c2ccc(Br)cc2)CC1c1ccc(Cl)cc1 (stereo unspecified)	tim23-1 inh 60 (no result: SKKanGAS inh) | tim23-1 conf 72
O=C(Cc1c(Cl)cccc1Cl)N1CCN(S(=O)(=O)c2cccs2)CC1	none (no result: SKKanGAS inh)
O=C(Nc1ccc2oc(Cc3ccc(Cl)cc3)nc2c1)c1cccnc1	tim23-1 inh 59 | tim23-1 conf 54
COc1cccc(/C=N/n2c(N)c(S(=O)(=O)c3cccs3)c3nc4ccccc4nc32)c1	none
CC(C)(C)OC(=O)N[C@@H](Cc1ccccc1)c1nnc(SCC(=O)O)o1	none
FC(F)Oc1ccc(/C=N/n2c(Cc3ccc(Br)cc3)n[nH]c2=S)cc1	tim23-1 inh 51 | tim23-1 conf 53
COc1ccc([N+](=O)[O-])cc1NC(=O)c1cn(-c2ccc(Cl)cc2)c(=O)c2ccccc12	none
COc1ccccc1C(=O)COC(=O)CCNS(=O)(=O)c1ccc(C)c(C)c1	none
O=C(COC(=O)c1cc([N+](=O)[O-])ccc1N1CCOCC1)NCc1ccc(Cl)cc1Cl	tim23-1 inh 51 | tim23-1 conf 48
O=C1CCC(C(=O)Nc2cccc(S(=O)(=O)N3CCOCC3)c2)N1 (stereo unspecified)	none (no result: PfHsp90 yeast 2)
Cc1oc2cc(O)cc(O)c2c(=O)c1-c1ccc2c(c1)OCCCO2	tim23-1 inh 65 | tim23-1 conf 53
COC(=O)C1CCN(C(=O)c2cc(-c3ccc(Cl)s3)nc3ccccc23)CC1	tim23-1 inh 52 (no result: SKKanGAS inh) | tim23-1 conf 52
CCCCNC(=O)[C@@H]1CSC2c3ccccc3C(=O)N21 (stereo partly specified)	none (no result: NALP3 yeast inh, tim23-1 inh, tim10-1 inh, TIM10 inh)
Cn1c(N2CCOCC2)nc2c1c(=O)n(Cc1ccc(Cl)c(Cl)c1)c(=O)n2C	tim23-1 inh 55 (no result: SKKanGAS inh) | tim23-1 conf inactive
COc1cccc(-n2nnnc2SCC(=O)N2CCCc3ccccc32)c1	tim23-1 inh 58 | tim23-1 conf 54
Cc1cccc(-n2cc(-c3ccccc3)c3c(=O)[nH]cnc32)c1	tim23-1 inh 54 | tim23-1 conf 48
